The results in this text go back to PubChem BioAssay (NCATS).

Results filed as inconclusive are left out. Values without a mark were called inactive. Activity calls are given as the source filed them. Calls follow the shape of the full dose curve.
% is scaled to controls: 0 for no effect and ±100 for the full control effect.

Chain of Nucleoprotein (Lymphocytic choriomeningitis virus (strain Armstrong)) (P09992 whole entry, looked up): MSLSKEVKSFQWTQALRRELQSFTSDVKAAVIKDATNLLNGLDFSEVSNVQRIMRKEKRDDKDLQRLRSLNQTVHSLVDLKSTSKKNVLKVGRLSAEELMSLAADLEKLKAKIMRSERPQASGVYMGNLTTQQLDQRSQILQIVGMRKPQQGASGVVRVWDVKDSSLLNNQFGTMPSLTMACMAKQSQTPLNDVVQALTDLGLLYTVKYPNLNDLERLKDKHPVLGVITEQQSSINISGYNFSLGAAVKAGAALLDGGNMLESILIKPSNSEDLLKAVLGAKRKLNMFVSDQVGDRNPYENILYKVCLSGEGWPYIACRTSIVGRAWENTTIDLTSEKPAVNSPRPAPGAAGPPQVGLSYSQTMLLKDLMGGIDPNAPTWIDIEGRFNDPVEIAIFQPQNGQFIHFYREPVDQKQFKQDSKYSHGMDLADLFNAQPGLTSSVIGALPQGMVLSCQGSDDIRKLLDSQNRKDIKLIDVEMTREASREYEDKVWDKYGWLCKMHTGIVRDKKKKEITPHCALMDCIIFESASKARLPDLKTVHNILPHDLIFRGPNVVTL

The assay addresses Nucleoprotein (Lymphocytic choriomeningitis virus (strain Armstrong)) (UniProt P09992). In words: qHTS for Inhibitors of the Functional Ribonucleoprotein Complex (vRNP) of Lymphocytic Choriomeningitis Arenaviruses (LCMV): LCMV Primary Screen - GLuc reporter signal (AID 1347086). Also: nearly all actives have a fitted effect of over 70% in size. As to conditions: LCMV minigenome vRNP cell assay, Gaussia luciferase reporter; series mostly up to 57.5 µM; activity change, negative = inhibition: at the top concentration.
On to `CCCc1ncc(C[n+]2ccccc2C)c(N)n1`, for which the “activity change, negative = inhibition” value is 3.61%.
`NS(=O)(=O)c1cc2c(cc1Cl)CN(C1CCCCC1)C2=O`: the “activity change, negative = inhibition” value is 1%.
As for `c1cc(CN2CCCCC2)cc(OCCCNc2nc3ccccc3s2)c1`, the “activity change, negative = inhibition” value is -23.1%.
On to `CCN(CC)CC(=O)Nc1c(C)cccc1C(=O)OC`, for which the “activity change, negative = inhibition” value was -6.45%.
The same measure, in the same setting: the same measure for `COc1ccc(S(=O)(=O)N2c3ccc(Cl)cc3[C@@](O)(c3ccccc3Cl)[C@H]2C(=O)N2CCC[C@@H]2C(N)=O)cc1OC`: 6.32%.
For `CCN(CC)CCOCCOC(=O)C1(c2ccccc2)CCCC1`, the Potency entry is “inactive”.
Turning to `CCOC(=O)NNc1nncc2ccccc12`, the “activity change, negative = inhibition” value was 20.2%.
Same read-out and setting: the same measure for `CCN(CC)CCOc1ccc(Cc2ccccc2)cc1`: -35.9%.
Still for that read-out and setting: as for `CCCCCC1Nc2cc(C(F)(F)F)c(S(N)(=O)=O)cc2S(=O)(=O)N1` (centres undefined), the figure is 23.2%; as for `CC[N+](CC)(CC)CCOC(=O)C(C1CCCC1)C1CCCC1`, -0.005%.
For the compound `O=S(=O)(c1cccc2cnccc12)N1CCCNCC1`, the Potency entry was “inactive”.
On to `COc1ccc(-c2cc(C(F)F)nn2-c2ccc(S(N)(=O)=O)cc2)cc1F`, for which the “activity change, negative = inhibition” value was 21.9%.
Take `CCCCCCCCCCCC[N+](C)(C)Cc1ccccc1`: the “activity change, negative = inhibition” value is -2.02%.
On to `O=[N+]([O-])c1nccn1CO[C@@H](CO)[C@H](O)CO`, for which the “activity change, negative = inhibition” value is 15.5%.
As for `Cc1[nH]c(=O)c(C#N)cc1-c1ccc2nccn2c1`, the Potency result was “inactive”.
Regarding `CC(=O)OCC(=O)NCCCOc1cccc(CN2CCCCC2)c1`, the “activity change, negative = inhibition” value was 1.16%.
Still for that read-out and setting: the same measure for `COC(=O)[C@@H](N)Cc1ccc(O)c(O)c1`: -10%; for `C[C@H]1[C@H]2CC[C@H]3[C@@H]4CC=C5C[C@@H](N(C)C)CC[C@]5(C)[C@H]4CC[C@]23CN1C`: 22%.
With `COc1ccc2c(c1)c(CC(=O)O)c(C)n2C(=O)c1ccc(Cl)cc1`, the Potency result was “inactive”.
